# An excerpt weighted towards active compounds, which were near 10% of everything screened.
# 12-hLO inh – qHTS Assay for Inhibitors of 12-hLO (12-human lipoxygenase) | Polyunsaturated fatty acid lipoxygenase ALOX12 (Homo sapiens), P18054 | purified 12-hLO, xylenol orange hydroperoxide absorbance | Potency, µM (highest dose often 57.1 µM), for inactives: at the highest dose activity change, negative = inhibition, usual class: inhibitors | 150,000 compounds, 0.12% hits; active means well fitted inhibition curve with a large enough effect; inconclusive means small, poorly fitted or top-dose-only effect; further: potency means the concentration at half of the fitted maximal effect; nearly all actives have a fitted effect of over 55% in size
# Target sequence (P18054 whole entry, looked up): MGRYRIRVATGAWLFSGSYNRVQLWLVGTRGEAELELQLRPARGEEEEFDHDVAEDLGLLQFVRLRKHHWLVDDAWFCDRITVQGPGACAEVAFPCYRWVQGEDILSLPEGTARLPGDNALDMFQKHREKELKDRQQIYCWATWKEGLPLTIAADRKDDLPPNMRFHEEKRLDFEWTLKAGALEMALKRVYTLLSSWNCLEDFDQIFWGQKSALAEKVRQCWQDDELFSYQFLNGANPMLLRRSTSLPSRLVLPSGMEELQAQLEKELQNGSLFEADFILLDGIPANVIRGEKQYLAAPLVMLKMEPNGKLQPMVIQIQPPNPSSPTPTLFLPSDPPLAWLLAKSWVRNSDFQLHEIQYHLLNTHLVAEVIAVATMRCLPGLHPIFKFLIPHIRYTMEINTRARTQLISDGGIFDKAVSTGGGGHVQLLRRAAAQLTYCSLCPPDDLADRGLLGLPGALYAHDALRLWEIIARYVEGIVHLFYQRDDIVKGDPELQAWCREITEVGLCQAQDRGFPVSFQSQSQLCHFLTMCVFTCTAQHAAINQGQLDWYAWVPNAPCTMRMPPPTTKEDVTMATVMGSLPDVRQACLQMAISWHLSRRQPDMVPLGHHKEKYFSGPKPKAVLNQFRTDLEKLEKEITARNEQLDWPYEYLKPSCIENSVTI
#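 Hydroperoxide formation by human 12-lipoxygenase from 40 uM arachidonic acid was followed colorimetrically via ferric-xylenol orange complex, using the 573/405 nm absorbance ratio. Enzyme concentration was 150 nM, with 30 min reaction at room temperature.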
# HPGD block – qHTS Assay for Inhibitors of HPGD (15-Hydroxyprostaglandin Dehydrogenase). AID 894, 2007. 15-hydroxyprostaglandin dehydrogenase [NAD(+)] (Homo sapiens), P15428. 150,000 compounds, 4.3% hits. Potency, µM, for inactives: top-dose activity change, negative = inhibition, actives largely listed as inhibitors. purified HPGD, NADH fluorescence kinetic, PGE2 substrate; further: potency means the concentration at half of the fitted maximal effect
#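 NADH formation kinetics: reaction with 30 uM PGE2 and 1 mM NAD+ (final), 20 nM enzyme, Tris-HCl pH 8 with Tween 20, after 15 min compound preincubation at room temperature. Fluorescence change, last versus first of five reads.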
# ALDH1A1 block – qHTS Assay for Inhibitors of Aldehyde Dehydrogenase 1 (ALDH1A1) | Purified ALDH1A1, NADH fluorescence, propionaldehyde substrate | 220,000 compounds, 7.3% hits | Aldehyde dehydrogenase 1A1 (Homo sapiens), P00352 | Potency, µM (doses to about 75.3 µM), for inactives: at the highest dose activity, negative = inhibition, most hits filed as inhibitors;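 further: potency means the concentration at half of the fitted maximal effect; plate controls were no enzyme wells and a reference inhibitor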
# PNC inhibitor – High Content Assay for Compounds that inhibit the Assembly of the Perinucleolar Compartment. PC3M PTB-GFP, PNC prevalence imaging, 16 h; active compounds read low. activity change (PNC), negative = inhibition, % at 10 µM. 140,000 compounds, 3.1% hits;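 active means readout at or below -70, meaning at least 70% loss of cells showing the perinucleolar compartment, a nuclear body marking cancer cells; inconclusive means readout between -30 and a set limit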;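 further: plate controls were DMSO wells for no effect and camptothecin positive control wells for full effect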
#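 PC3M cells stably expressing PTB-GFP, 750–1000 cells/well, treated 16 h at 37 °C with compound (23 nl of library stock), in duplicate. After paraformaldehyde fixation and Hoechst stain, imaged at 20x; PNC prevalence scored by image analysis.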
# LMNA splice mod – qHTS Assay for Modulators of Lamin A Splicing; HeLa LMNA splicing GFP/RFP minigene ratio, 48 h; Potency, µM (titrated, usually from 46.1 µM), without a hit: top-dose ratio change, negative = inhibition, most hits filed as inhibitors; 200,000 compounds, 0.01% hits; active means well fitted inhibition curve with a large enough effect in the signal ratio, with a control signal flat, not every such curve was filed as active; inconclusive means small, poorly fitted or top-dose-only effect, or effect the other way, or a change in a side signal; the % refers to the signal ratio; further: potency means the concentration at half of the fitted maximal effect
#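 S3 HeLa cells stably expressing lamin A-EGFP splicing minigene plus DsRed2, 600 cells/well, 48 h compound exposure at 37C. Laser-scanning cytometry; analysed as GFP (500-530 nm)/RFP (575-640 nm) total intensity ratio; 0.5% DMSO vehicle.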
# Numbers without * were called inactive; u = inconclusive; x = no result shown; ! = not confirmed by another sample; [ ] = remark or other dose. Unless noted, the call rests on the fitted dose curve; in most records, active means well fitted inhibition curve with a large enough effect (not every such curve was filed as active); inconclusive means small, poorly fitted or top-dose-only effect, or another doubt; inactive means no such curve, though single readings can be large or run the other way. Unless noted, on the % scale 0 is the no-effect control and ±100 the full control effect.
SMILES,12-hLO inh,HPGD block,ALDH1A1 block,PNC inhibitor,LMNA splice mod
O=C(COc1cnc2ccccc2n1)NCCC1=CCCCC1,1.1%,-15.4%,11.2µM*,14.2,8.2%
CCOC(=O)NC1(NCc2ccccc2)Oc2ccccc2O1,3.9%,-9.0%,22.4µM*,13.0,u
Cc1cc(NS(=O)(=O)c2ccc(NS(=O)(=O)c3ccc(CC(C)C)cc3)cc2)nc(C)n1,x,x,31.6µM*,x,x
CC(C)(C)c1ccc(Cn2ccc(-c3ccc4c(c3)OCO4)n2)cc1,-7.3%,-19.4%,3.98µM*,-6.8,6.1%
O=C(O)[C@@H]1[C@H](C(=O)O)[C@H]2C(=O)C=C[C@H]1N2Cc1ccccc1,-1.8%[11.4 µM],-6.3%,-9.7%[13.5 µM],x,x
CCC(CC)C(=O)N(c1ccc(F)cc1)C1C=CS(=O)(=O)C1 (configuration not stated),4.0%,4.3%,1.4%,1.5,-7.5%
CCN1CCN(c2nc3ccccc3nc2C(C#N)C(=O)OC2CCCCC2)CC1 (configuration not stated),-10.6%,-8.0%,u,44.8,9.3%
CC(Oc1ccc(O)cc1)(P(=O)(O)O)P(=O)(O)O,-16.2%,1.1%,0.5%,x,x
O=C(Nc1cc(Cl)ccc1N1CCCCC1)c1cccs1,2.7%,-13.2%,-6.1%,-88.3*,9.8%
CSc1nc2nc3c(cn2n1)C(=O)CC(c1ccccc1)C3 (configuration not stated),-3.7%,-21.2%,u,24.3,6.4%
OCc1cnc(SCc2ccccc2F)n1Cc1ccc(F)cc1,x,x,x,x,11.3%[46 µM]
CCOC(=O)c1c(C)n(C)c2ccc(OCC(O)CN3C(=O)c4ccccc4S3(=O)=O)cc12 (configuration not stated),-2.8%,-15.8%,2.51µM*,34.3,-13.4%
CC(c1ccccc1)C1CC(=O)N(Cc2ccco2)C1=O (configuration not stated),-3.4%,-12.8%,8.91µM*,u,13.4%
COc1ccc(C(=O)c2sc3nc(C)cc(-c4cccs4)c3c2N)cc1OC,-2.0%,-11.2%,6.4%,-81.7*,u
Cc1ccc(OCC(=O)N2CCCCCC2)c(C)c1,-4.2%,-18.5%,-1.7%,u,-10.0%
CCOC(=O)C1(CCCc2ccccc2)CCN(C2CCSCC2)CC1,x,x,-2.5%,x,u
COc1ccc(NC(=O)c2cc3ccccn3n2)cc1,-3.6%,-9.2%,-3.4%,u,0.4%
O=Cc1cn(-c2ccccc2)nc1-c1ccncc1,x,x,2.51µM*,x,x
CCOC(=O)c1ccc(CC(=O)c2ccc(O)cc2O)o1,-2.7%,-12.0%,u,u,u
CCOC(=O)c1cnc(N2CCN(c3ccc(OC)cc3)CC2)c2ccccc12,x,x,x,x,-14.6%[46 µM]
CC1CCCN(c2ccc(C(=O)NCc3cccs3)cn2)C1 (configuration not stated),1.8%,28.2µM*,u,u,-8.4%
CCC(=O)Nc1cc(-c2cccc(C)c2)nn1-c1ccccc1,x,x,x,x,-11.3%[46 µM]
Cc1ccc2c(c1Br)/C(=N/N1C(=O)c3ccccc3C1=O)C(=O)N2,-10.3%,-12.2%,0.751µM*,58.9,-0.6%
CCOc1ccc2nc(SC3CC(=O)N(c4ccccc4)C3=O)sc2c1 (configuration not stated),-2.8%,-21.7%,14.1µM*,8.9,u
O=C(NC1CCCc2ccccc21)c1ccc(CNc2c(N3CCOCC3)c(=O)c2=O)cc1 (configuration not stated),-1.8%,-9.6%,0.5%,31.3,0.4%
SMILES,12-hLO inh,HPGD block,ALDH1A1 block,PNC inhibitor,LMNA splice mod
Cc1sc2nc(SCC(=O)NCc3cccs3)[nH]c(=O)c2c1C,0.2%,25.1µM*,5.7%,5.6,u
CC1Cc2ccccc2N1C(=O)CSc1ccccc1 (configuration not stated),-4.9%,-22.0%,17.8µM*,32.6,u
COC(=O)c1ccc2c(=O)n(CCCCCC(=O)NCCc3ccc(Cl)cc3)c(=O)[nH]c2c1,x,x,x,x,-0.9%[46 µM]
Cc1cc(C(=O)N/N=C(\CCC(=O)O)c2cccs2)c2ccccc2n1,x,x,25.1µM*,x,x
Cc1cc(C)cc(C(=O)n2nc(C)c(S(=O)(=O)N3CCOCC3)c2C)c1,x,x,x,x,-11.5%[46 µM]
Cc1cccnc1-n1c(CCN2C(=O)c3ccccc3C2=O)nc2ccccc2c1=O,-7.3%,-14.9%,17.8µM*,52.1,12.9%
CCCCOC(=O)c1ccc(NC(=O)CSc2nncn2C)cc1,4.9%,x,u,53.7,-3.6%
CCOC(=O)C(=O)Nc1sc(C(=O)N(CC)CC)c(C)c1C#N,x,x,-1.9%,x,u
Nc1cc(=O)[nH]c(SCC(=O)Nc2ccc(S(=O)(=O)N3CCCCC3)cc2)n1,x,x,18.9µM*,x,5.2%[46 µM]
CC(C)(C)c1cc[n+](/C(C(=S)Nc2ccccc2F)=C(/[O-])c2ccc3c(c2)OCCO3)cc1,x,x,14.1µM*,x,x
Cc1ccc2nc(NC(=O)CN(C)S(=O)(=O)c3cccc4nsnc34)sc2c1,-2.1%,-0.5%,3.1%,-122.4*,u
COc1cccc(/C=C2\SC(=S)N(CC3CCCO3)C2=O)c1 (configuration not stated),-1.1%,-19.7%,3.16µM*,-19.3,-3.1%
C=CCn1c2ccccc2n2nc(C)c(=O)nc12,0.7%,u,u,-100.0*,-12.1%
CC(=O)OCC(=O)Nc1ccc(C(C)=O)cc1,5.9%,-7.4%,u,1.0,3.1%[0.0737 µM]
O=C(NC(=S)NNC(=O)c1ccc(Cl)cc1Cl)c1cccnc1,-3.2%,u,23.8µM*,u,u
Nc1ccc([N+](=O)[O-])c(N)c1,-3.7%,-10.8%,-6.4%,x,x
COC(=O)c1ccc(C(NC(=O)OCc2ccccc2)/C(F)=C/[C@@H](C)C(=O)NCc2cc(C)on2)cc1 (some centres not stated),-0.8%,-9.5%,-5.1%,x,x
CC(C)(C)NCC(O)COc1nsnc1N1CCOCC1 (configuration not stated),x,-8.9%,-5.1%,x,u
COc1ccc(OC)c(NC(=O)Cc2coc3ccc4ccccc4c23)c1,0.6%,u,-12.8%,-9.7,-19.9%
COc1ccc(NC(=O)CCc2c(C)nn(-c3ccc(N4CCCC4)nn3)c2C)cc1Cl,x,x,x,x,-4.0%[46 µM]
Clc1ccccc1-c1ccc(/C=N/Nc2nncc(-c3ccccc3)n2)o1,x,x,4.8%,x,x
COC(=O)c1sc2c(c1C)c(=O)n(-c1ccccc1)c(=O)n2CC(=O)Nc1cccc(C)c1,x,x,x,x,3.4%[46 µM]
Cc1ccc(NCc2ccccc2)cc1,x,x,1.3%,x,x
O=c1nc2n(c3ccc([N+](=O)[O-])cc13)CCCCC2,x,x,1.1%,x,x
CCc1oc2ccccc2c1C(=O)c1cc(Br)c(O)c(Br)c1,-16.6%,17.8µM*!,-8.9%[13.5 µM],26.0,u
N[C@@H](Cc1nn[nH]n1)C(=O)O,4.9%[11.4 µM],-1.4%,5.5%[13.5 µM],x,x
